system: WHIM30 (cells of a triple-negative basal-like breast cancer xenograft); experiment: cell viability of combination (% of vehicle); higher = less cytotoxic; conditions: 1 µM; 72 h; partner dose: 10 nM
Experimental: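 PDX cells were treated for 72 h with each drug at 1 µM plus carfilzomib (10 nM; 100 nM for WHIM2). Luciferase viability is expressed as percent of vehicle.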

Structure (SMILES)	cell viability of combination
CC(C)CC(NC(=O)C(CCc1ccccc1)NC(=O)CN1CCOCC1)C(=O)NC(Cc1ccccc1)C(=O)NC(CC(C)C)C(=O)C1(C)CO1 (stereo not given) [Carfilzomib (PR-171)] + CC(C)C[C@H](NC(=O)[C@H](CCc1ccccc1)NC(=O)CN1CCOCC1)C(=O)N[C@@H](Cc1ccccc1)C(=O)N[C@@H](CC(C)C)C(=O)[C@@]1(C)CO1 [Carfilzomib]	9.47
C=CC(=O)N1CCC(Oc2cc3c(Nc4ccc(Cl)c(Cl)c4F)ncnc3cc2OC)CC1 [Poziotinib] + CC(C)C[C@H](NC(=O)[C@H](CCc1ccccc1)NC(=O)CN1CCOCC1)C(=O)N[C@@H](Cc1ccccc1)C(=O)N[C@@H](CC(C)C)C(=O)[C@@]1(C)CO1 [Carfilzomib]	8.92
Nc1ccn(C2OC(CO)C(O)C2O)c(=O)n1 (stereo not given) [Cytarabine] + CC(C)C[C@H](NC(=O)[C@H](CCc1ccccc1)NC(=O)CN1CCOCC1)C(=O)N[C@@H](Cc1ccccc1)C(=O)N[C@@H](CC(C)C)C(=O)[C@@]1(C)CO1 [Carfilzomib]	19.3
CCCCc1oc2ccccc2c1C(=O)c1cc(I)c(OCCN(CC)CC)c(I)c1.Cl [Amiodarone HCl] + CC(C)C[C@H](NC(=O)[C@H](CCc1ccccc1)NC(=O)CN1CCOCC1)C(=O)N[C@@H](Cc1ccccc1)C(=O)N[C@@H](CC(C)C)C(=O)[C@@]1(C)CO1 [Carfilzomib]	20.3
Cc1cc(Nc2ncc(Cl)c(Nc3ccccc3S(=O)(=O)C(C)C)n2)c(OC(C)C)cc1C1CCNCC1 + CC(C)C[C@H](NC(=O)[C@H](CCc1ccccc1)NC(=O)CN1CCOCC1)C(=O)N[C@@H](Cc1ccccc1)C(=O)N[C@@H](CC(C)C)C(=O)[C@@]1(C)CO1 [Carfilzomib]	7.66
CN1CCN(c2ccc(C(=O)/N=c3\[nH][nH]c4ccc(Cc5cc(F)cc(F)c5)cc34)c(NC3CCOCC3)c2)CC1 [Entrectinib] + CC(C)C[C@H](NC(=O)[C@H](CCc1ccccc1)NC(=O)CN1CCOCC1)C(=O)N[C@@H](Cc1ccccc1)C(=O)N[C@@H](CC(C)C)C(=O)[C@@]1(C)CO1 [Carfilzomib]	10.1
C=C1C(=CC=C2CCCC3(C)C2CCC3C(C)CCCC(C)(C)O)CC(O)CC1O (stereo not given) [Calcitriol] + CC(C)C[C@H](NC(=O)[C@H](CCc1ccccc1)NC(=O)CN1CCOCC1)C(=O)N[C@@H](Cc1ccccc1)C(=O)N[C@@H](CC(C)C)C(=O)[C@@]1(C)CO1 [Carfilzomib]	19.1
COc1cc2nccc(Oc3ccc(NC(=O)Nc4cc(C)on4)c(Cl)c3)c2cc1OC [Tivozanib (AV-951)] + CC(C)C[C@H](NC(=O)[C@H](CCc1ccccc1)NC(=O)CN1CCOCC1)C(=O)N[C@@H](Cc1ccccc1)C(=O)N[C@@H](CC(C)C)C(=O)[C@@]1(C)CO1 [Carfilzomib]	18.1
COC(=O)NC(C(=O)NC(Cc1ccccc1)C(O)CN(Cc1ccc(-c2ccccn2)cc1)NC(=O)C(NC(=O)OC)C(C)(C)C)C(C)(C)C (stereo not given) [Atazanavir] + CC(C)C[C@H](NC(=O)[C@H](CCc1ccccc1)NC(=O)CN1CCOCC1)C(=O)N[C@@H](Cc1ccccc1)C(=O)N[C@@H](CC(C)C)C(=O)[C@@]1(C)CO1 [Carfilzomib]	24.5
CCCCCCCCOc1ccccc1C(=O)Nc1ccc(C(=O)OCC[N+](C)(CC)CC)cc1.[Br-] [Otilonium Bromide] + CC(C)C[C@H](NC(=O)[C@H](CCc1ccccc1)NC(=O)CN1CCOCC1)C(=O)N[C@@H](Cc1ccccc1)C(=O)N[C@@H](CC(C)C)C(=O)[C@@]1(C)CO1 [Carfilzomib]	17.7
Cc1c(C(=O)NN2CCCCC2)nn(-c2ccc(Cl)cc2Cl)c1-c1ccc(Cl)cc1 [Rimonabant] + CC(C)C[C@H](NC(=O)[C@H](CCc1ccccc1)NC(=O)CN1CCOCC1)C(=O)N[C@@H](Cc1ccccc1)C(=O)N[C@@H](CC(C)C)C(=O)[C@@]1(C)CO1 [Carfilzomib]	16.3
CC(NCCCc1cccc(C(F)(F)F)c1)c1cccc2ccccc12 (stereo not given) [Cinacalcet] + CC(C)C[C@H](NC(=O)[C@H](CCc1ccccc1)NC(=O)CN1CCOCC1)C(=O)N[C@@H](Cc1ccccc1)C(=O)N[C@@H](CC(C)C)C(=O)[C@@]1(C)CO1 [Carfilzomib]	19.5
CC[C@@]1(O)C(=O)OCc2c1cc1n(c2=O)Cc2cc3c(CN(C)C)c(O)ccc3nc2-1.Cl [Topotecan HCl] + CC(C)C[C@H](NC(=O)[C@H](CCc1ccccc1)NC(=O)CN1CCOCC1)C(=O)N[C@@H](Cc1ccccc1)C(=O)N[C@@H](CC(C)C)C(=O)[C@@]1(C)CO1 [Carfilzomib]	7.58
CC(C)N=c1cc2n(-c3ccc(Cl)cc3)c3ccccc3nc-2cc1Nc1ccc(Cl)cc1 [Clofazimine] + CC(C)C[C@H](NC(=O)[C@H](CCc1ccccc1)NC(=O)CN1CCOCC1)C(=O)N[C@@H](Cc1ccccc1)C(=O)N[C@@H](CC(C)C)C(=O)[C@@]1(C)CO1 [Carfilzomib]	16.7
CC(C)c1nc(CN(C)C(=O)NC(C(=O)NC(Cc2ccccc2)CC(O)C(Cc2ccccc2)NC(=O)OCc2cncs2)C(C)C)cs1 (stereo not given) [Ritonavir] + CC(C)C[C@H](NC(=O)[C@H](CCc1ccccc1)NC(=O)CN1CCOCC1)C(=O)N[C@@H](Cc1ccccc1)C(=O)N[C@@H](CC(C)C)C(=O)[C@@]1(C)CO1 [Carfilzomib]	27.3
CC(C)c1nc(N(C)S(C)(=O)=O)nc(-c2ccc(F)cc2)c1C=CC(O)CC(O)CC(=O)[O-].CC(C)c1nc(N(C)S(C)(=O)=O)nc(-c2ccc(F)cc2)c1C=CC(O)CC(O)CC(=O)[O-].[Ca+2] (stereo not given) [Rosuvastatin Calcium] + CC(C)C[C@H](NC(=O)[C@H](CCc1ccccc1)NC(=O)CN1CCOCC1)C(=O)N[C@@H](Cc1ccccc1)C(=O)N[C@@H](CC(C)C)C(=O)[C@@]1(C)CO1 [Carfilzomib]	19.6
CC1(COc2ccc3c(c2)ncn3-c2ccc3cccc(N4CCC(N)CC4)c3n2)COC1 + CC(C)C[C@H](NC(=O)[C@H](CCc1ccccc1)NC(=O)CN1CCOCC1)C(=O)N[C@@H](Cc1ccccc1)C(=O)N[C@@H](CC(C)C)C(=O)[C@@]1(C)CO1 [Carfilzomib]	64.3
COc1cc2ncnc(Nc3ccc(F)c(Cl)c3)c2cc1NC(=O)C=CCN1CCCCC1 + CC(C)C[C@H](NC(=O)[C@H](CCc1ccccc1)NC(=O)CN1CCOCC1)C(=O)N[C@@H](Cc1ccccc1)C(=O)N[C@@H](CC(C)C)C(=O)[C@@]1(C)CO1 [Carfilzomib]	14.6
COc1cc(C(=O)O)ccc1NC(=O)C1NC(CC(C)(C)C)C(C#N)(c2ccc(Cl)cc2F)C1c1cccc(Cl)c1F (stereo not given) + CC(C)C[C@H](NC(=O)[C@H](CCc1ccccc1)NC(=O)CN1CCOCC1)C(=O)N[C@@H](Cc1ccccc1)C(=O)N[C@@H](CC(C)C)C(=O)[C@@]1(C)CO1 [Carfilzomib]	23.5
CN1CCC(COc2cnc(-c3cccc(Cn4nc(-c5cccc(C#N)c5)ccc4=O)c3)nc2)CC1 + CC(C)C[C@H](NC(=O)[C@H](CCc1ccccc1)NC(=O)CN1CCOCC1)C(=O)N[C@@H](Cc1ccccc1)C(=O)N[C@@H](CC(C)C)C(=O)[C@@]1(C)CO1 [Carfilzomib]	26.9

Structure (SMILES)	cell viability of combination
CNC1CCC(c2ccc(Cl)c(Cl)c2)c2ccccc21.Cl (stereo not given) [Sertraline HCl] + CC(C)C[C@H](NC(=O)[C@H](CCc1ccccc1)NC(=O)CN1CCOCC1)C(=O)N[C@@H](Cc1ccccc1)C(=O)N[C@@H](CC(C)C)C(=O)[C@@]1(C)CO1 [Carfilzomib]	11
CCc1cnn2c(NCc3ccc[n+]([O-])c3)cc(N3CCCCC3CCO)nc12 (stereo not given) + CC(C)C[C@H](NC(=O)[C@H](CCc1ccccc1)NC(=O)CN1CCOCC1)C(=O)N[C@@H](Cc1ccccc1)C(=O)N[C@@H](CC(C)C)C(=O)[C@@]1(C)CO1 [Carfilzomib]	7.14
CC(NCCCc1cccc(C(F)(F)F)c1)c1cccc2ccccc12.Cl (stereo not given) [Cinacalcet HCl] + CC(C)C[C@H](NC(=O)[C@H](CCc1ccccc1)NC(=O)CN1CCOCC1)C(=O)N[C@@H](Cc1ccccc1)C(=O)N[C@@H](CC(C)C)C(=O)[C@@]1(C)CO1 [Carfilzomib]	18.6
Br.Cc1ccc(Sc2ccccc2N2CCNCC2)c(C)c1 + CC(C)C[C@H](NC(=O)[C@H](CCc1ccccc1)NC(=O)CN1CCOCC1)C(=O)N[C@@H](Cc1ccccc1)C(=O)N[C@@H](CC(C)C)C(=O)[C@@]1(C)CO1 [Carfilzomib]	15.7
Nc1ccc2cc3ccc([NH3+])cc3nc2c1.Nc1ccc2cc3ccc([NH3+])cc3nc2c1.O=S(=O)([O-])[O-] [Proflavine Hemisulfate] + CC(C)C[C@H](NC(=O)[C@H](CCc1ccccc1)NC(=O)CN1CCOCC1)C(=O)N[C@@H](Cc1ccccc1)C(=O)N[C@@H](CC(C)C)C(=O)[C@@]1(C)CO1 [Carfilzomib]	11.2
CCC(=C(c1ccccc1)c1ccc(OCCN(C)C)cc1)c1ccccc1.O=C(O)CC(O)(CC(=O)O)C(=O)O [Tamoxifen Citrate] + CC(C)C[C@H](NC(=O)[C@H](CCc1ccccc1)NC(=O)CN1CCOCC1)C(=O)N[C@@H](Cc1ccccc1)C(=O)N[C@@H](CC(C)C)C(=O)[C@@]1(C)CO1 [Carfilzomib]	23.8
CS(=O)(=O)O.Cc1c(O)cccc1C(=O)NC(CSc1ccccc1)C(O)CN1CC2CCCCC2CC1C(=O)NC(C)(C)C (stereo not given) [Nelfinavir Mesylate] + CC(C)C[C@H](NC(=O)[C@H](CCc1ccccc1)NC(=O)CN1CCOCC1)C(=O)N[C@@H](Cc1ccccc1)C(=O)N[C@@H](CC(C)C)C(=O)[C@@]1(C)CO1 [Carfilzomib]	26.7
COc1ccc(C[C@H](N)C(=O)N[C@@H]2[C@H](O)[C@H](n3cnc4c(N(C)C)ncnc43)O[C@@H]2CO)cc1.Cl.Cl [Puromycin dihydrochloride] + CC(C)C[C@H](NC(=O)[C@H](CCc1ccccc1)NC(=O)CN1CCOCC1)C(=O)N[C@@H](Cc1ccccc1)C(=O)N[C@@H](CC(C)C)C(=O)[C@@]1(C)CO1 [Carfilzomib]	5.17
COCCOC(=O)C1=C(C)NC(C)=C(C(=O)OCC=Cc2ccccc2)C1c1cccc([N+](=O)[O-])c1 (stereo not given) [Cilnidipine] + CC(C)C[C@H](NC(=O)[C@H](CCc1ccccc1)NC(=O)CN1CCOCC1)C(=O)N[C@@H](Cc1ccccc1)C(=O)N[C@@H](CC(C)C)C(=O)[C@@]1(C)CO1 [Carfilzomib]	19.2
C1=C\COCc2cc(ccc2OCCN2CCCC2)Nc2nccc(n2)-c2cccc(c2)COC/1 [Pacritinib] + CC(C)C[C@H](NC(=O)[C@H](CCc1ccccc1)NC(=O)CN1CCOCC1)C(=O)N[C@@H](Cc1ccccc1)C(=O)N[C@@H](CC(C)C)C(=O)[C@@]1(C)CO1 [Carfilzomib]	11.5
CC(O)C(=O)O.CCOc1ccc2nc3cc(N)ccc3c(N)c2c1.O [Ethacridine lactate monohydrate] + CC(C)C[C@H](NC(=O)[C@H](CCc1ccccc1)NC(=O)CN1CCOCC1)C(=O)N[C@@H](Cc1ccccc1)C(=O)N[C@@H](CC(C)C)C(=O)[C@@]1(C)CO1 [Carfilzomib]	15.2
COc1cc2nccc(Oc3ccc(NC(=O)NC4CC4)c(Cl)c3)c2cc1C(N)=O [Lenvatinib (E7080)] + CC(C)C[C@H](NC(=O)[C@H](CCc1ccccc1)NC(=O)CN1CCOCC1)C(=O)N[C@@H](Cc1ccccc1)C(=O)N[C@@H](CC(C)C)C(=O)[C@@]1(C)CO1 [Carfilzomib]	21.9
CN(C)CC=CC(=O)Nc1cc2c(Nc3ccc(F)c(Cl)c3)ncnc2cc1OC1CCOC1 (stereo not given) [Afatinib (BIBW2992)] + CC(C)C[C@H](NC(=O)[C@H](CCc1ccccc1)NC(=O)CN1CCOCC1)C(=O)N[C@@H](Cc1ccccc1)C(=O)N[C@@H](CC(C)C)C(=O)[C@@]1(C)CO1 [Carfilzomib]	12.3
Cc1c(-c2ccc(O)cc2)n(Cc2ccc(OCCN3CCCCCC3)cc2)c2ccc(O)cc12.Cl [Bazedoxifene HCl] + CC(C)C[C@H](NC(=O)[C@H](CCc1ccccc1)NC(=O)CN1CCOCC1)C(=O)N[C@@H](Cc1ccccc1)C(=O)N[C@@H](CC(C)C)C(=O)[C@@]1(C)CO1 [Carfilzomib]	11.3
Clc1ccc(CSC(Cn2ccnc2)c2ccc(Cl)cc2Cl)cc1.O=[N+]([O-])O (stereo not given) [Sulconazole Nitrate] + CC(C)C[C@H](NC(=O)[C@H](CCc1ccccc1)NC(=O)CN1CCOCC1)C(=O)N[C@@H](Cc1ccccc1)C(=O)N[C@@H](CC(C)C)C(=O)[C@@]1(C)CO1 [Carfilzomib]	14.2
CC(C)(C)NC(=O)C1CC2CCCCC2CN1CC(O)C(Cc1ccccc1)NC(=O)C(CC(N)=O)NC(=O)c1ccc2ccccc2n1.CS(=O)(=O)O (stereo not given) [Saquinavir mesylate] + CC(C)C[C@H](NC(=O)[C@H](CCc1ccccc1)NC(=O)CN1CCOCC1)C(=O)N[C@@H](Cc1ccccc1)C(=O)N[C@@H](CC(C)C)C(=O)[C@@]1(C)CO1 [Carfilzomib]	22.9
O=C(O)CO.[NH2-].[NH2-].[Pt+2] [Nedaplatin] + CC(C)C[C@H](NC(=O)[C@H](CCc1ccccc1)NC(=O)CN1CCOCC1)C(=O)N[C@@H](Cc1ccccc1)C(=O)N[C@@H](CC(C)C)C(=O)[C@@]1(C)CO1 [Carfilzomib]	16.4
CCN1CCN(Cc2ccc(Nc3ncc(F)c(-c4cc(F)c5nc(C)n(C(C)C)c5c4)n3)nc2)CC1.CS(=O)(=O)O + CC(C)C[C@H](NC(=O)[C@H](CCc1ccccc1)NC(=O)CN1CCOCC1)C(=O)N[C@@H](Cc1ccccc1)C(=O)N[C@@H](CC(C)C)C(=O)[C@@]1(C)CO1 [Carfilzomib]	23.6
CCOc1cc2ncc(C#N)c(Nc3ccc(F)c(Cl)c3)c2cc1NC(=O)C=CCN(C)C [Pelitinib (EKB-569)] + CC(C)C[C@H](NC(=O)[C@H](CCc1ccccc1)NC(=O)CN1CCOCC1)C(=O)N[C@@H](Cc1ccccc1)C(=O)N[C@@H](CC(C)C)C(=O)[C@@]1(C)CO1 [Carfilzomib]	5.92
CCOC(=O)c1c(CSc2ccccc2)n(C)c2cc(Br)c(O)c(CN(C)C)c12.Cl [Arbidol HCl] + CC(C)C[C@H](NC(=O)[C@H](CCc1ccccc1)NC(=O)CN1CCOCC1)C(=O)N[C@@H](Cc1ccccc1)C(=O)N[C@@H](CC(C)C)C(=O)[C@@]1(C)CO1 [Carfilzomib]	22
